According to PubChem BioAssay (NCATS):
Inconclusive results are not listed. Activity calls are given as the source filed them. Unless noted, calls come from the whole dose curve; as a rule, active = well fitted curve in the direction sought with a large enough effect; inconclusive = small, poorly fitted or top-dose-only effect, or another doubt; inactive = no such curve, though single readings can be large; an effect the other way counts as inactive or inconclusive. Where a SMILES comes first, the peptide text is derived from it. [ ]: non-standard residue; d: D form. The star is where a group is joined. Dolaproine = CO[C@@H]([C@@H]1CCCN1)[C@@H](C)C(=O)O; Dil = CC[C@H](C)[C@H](NC)[C@@H](CC(=O)O)OC; Doe = c1ccc(C[C@H](N*)c2nccs2)cc1; Aib = CC(C)(N)C(=O)O

Columns and labels:
[1] = P-glycoprotein substrates identified in KB-3-1 adenocarcinoma cell line, qHTS therapeutic library screen (AID 1346986); note: nearly all actives have a fitted effect of over 60% in size
How it was run: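 72 h cell-killing screen, 500 cells/well, CellTiter-Glo luminescence. Paired lines KB-3-1/KB-8-5-11; P-gp dependence checked by tariquidar co-treatment and HEK-293 MDR-19 versus empty-vector cells.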

[2] = biological target: Cytochrome P450 2D6 (Homo sapiens) (UniProt P10635); assay: Cytochrome P450 family 2 subfamily D member 6 (CYP2D6) small molecule antagonists: luciferase biochemical (cell-free) qHTS assay (AID 1645840; active = well fitted curve in the direction sought with a large enough effect in the repeat runs; an effect the other way counts as inactive or inconclusive; note: nearly all actives have a fitted effect of over 55% in size; note: potency is the fitted concentration of half-maximal effect; for activity change, negative = inhibition: % is set by controls: 0 for no effect and ±100 for the full control effect)
Cytochrome P450 2D6 (Homo sapiens), sequence (P10635 whole entry, looked up): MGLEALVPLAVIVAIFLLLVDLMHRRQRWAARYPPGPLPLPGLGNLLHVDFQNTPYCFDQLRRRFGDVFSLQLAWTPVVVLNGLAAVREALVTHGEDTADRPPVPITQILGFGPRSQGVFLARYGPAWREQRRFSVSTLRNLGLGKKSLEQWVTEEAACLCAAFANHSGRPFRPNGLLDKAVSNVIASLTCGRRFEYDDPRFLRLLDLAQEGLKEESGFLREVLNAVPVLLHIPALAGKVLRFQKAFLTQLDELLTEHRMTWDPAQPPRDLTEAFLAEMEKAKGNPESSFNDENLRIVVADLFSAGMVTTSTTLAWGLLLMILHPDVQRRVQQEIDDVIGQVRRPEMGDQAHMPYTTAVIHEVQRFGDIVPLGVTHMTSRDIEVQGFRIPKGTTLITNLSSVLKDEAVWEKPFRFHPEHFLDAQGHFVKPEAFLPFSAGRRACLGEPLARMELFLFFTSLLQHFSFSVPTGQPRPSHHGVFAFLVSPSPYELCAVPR
How it was run: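 P450-Glo CYP2D6 system: proluciferin substrate converted by enzyme to luciferin, read by luminescence proportional to activity. Enzyme-substrate mix with compound 10 min at room temperature, then NADPH regeneration 1 h before detection reagent.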

[3] = biological target: Cytochrome P450 2C9 (Homo sapiens) (UniProt P11712); assay: Cytochrome P450 family 2 subfamily C member 9 (CYP2C9) small molecule antagonists: luciferase biochemical (cell-free) qHTS assay (AID 1645842; active = well fitted curve in the direction sought with a large enough effect in the repeat runs; an effect the other way counts as inactive or inconclusive; note: nearly all actives have a fitted effect of over 55% in size; note: potency is the fitted concentration of half-maximal effect)
Cytochrome P450 2C9 (Homo sapiens), sequence (P11712 whole entry, looked up): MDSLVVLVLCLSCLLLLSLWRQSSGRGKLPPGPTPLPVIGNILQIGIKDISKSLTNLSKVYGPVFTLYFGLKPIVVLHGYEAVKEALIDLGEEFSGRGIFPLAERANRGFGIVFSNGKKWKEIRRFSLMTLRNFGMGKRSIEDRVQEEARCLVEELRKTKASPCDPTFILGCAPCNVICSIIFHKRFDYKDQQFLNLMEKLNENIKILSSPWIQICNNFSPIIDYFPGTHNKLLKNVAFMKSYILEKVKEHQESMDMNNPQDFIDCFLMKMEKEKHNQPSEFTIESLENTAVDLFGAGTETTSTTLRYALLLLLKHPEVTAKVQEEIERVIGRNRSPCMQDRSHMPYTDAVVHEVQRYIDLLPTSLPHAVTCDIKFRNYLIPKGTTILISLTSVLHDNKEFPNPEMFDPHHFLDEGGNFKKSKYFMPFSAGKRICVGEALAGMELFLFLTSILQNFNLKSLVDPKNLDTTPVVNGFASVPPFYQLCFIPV
How it was run: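 P450-Glo CYP2C9 system: proluciferin substrate with enzyme in mix containing 0.4% BSA, 10 min at room temperature, then NADPH regeneration solution added and incubated 1 h at 37C. Detection reagent stopped reaction; luminescence read after 20 min as RLU.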

[4] = Primary fluorescence-based thiol-reactive (MSTI) qHTS assay for identification of artifact compounds. (AID 1845221);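 note: thiol-reactive compounds lower the probe fluorescence signal; nearly all actives have a fitted effect of over 65% in size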
How it was run: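 Compounds were incubated 1 h at room temperature in the dark with the MSTI probe (4 uM) in PBS pH 7.4, 2% DMSO. Signals were normalized between Acetyl-MSTI and MSTI.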

[5] = Primary redox qHTS assay for identification of artifact compounds. (AID 1845223);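 note: 0% = DMSO and 100% = reference compound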
How it was run: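 Redox-cycling detection via DTT (250 uM final) oxidation coupled to Amplex Red (25 uM)/HRP (250 mU/mL) in HBSS. 15 min preincubation plus 30 min after DTT, room temperature. Ex/Em 525/598 nm; 4-parameter Hill fit against DMSO and 10 uM DA3003.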

[6] = tested on: HaCat; assay: Cytotoxic Profiling of Annotated Libraries Using Quantitative High-Throughput Screening (AID 1296008); conditions: Five cell lines viability, CellTiter-Glo ATP luminescence, 48-72 h; max response: stronger effect = lower value; note: nearly all actives have a fitted effect of over 60% in size; note: potency is the fitted concentration of half-maximal effect; for max response: % is set by controls: 0 for no effect and ±100 for the full control effect
How it was run: (§1)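 Compounds were pin-transferred onto cells and incubated 48 or 72 hr at 37 degree Celsius, 95% humidity. CellTiter-Glo was added, plates sat 10 min at room temperature, then ATP-coupled luminescence was imaged as the viability read-out.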

[7] = tested on: HACAT; assay: qHTS assay to identify novel small-molecules to repurpose for Merkel cell carcinoma treatment (AID 1296009); conditions: MCC and control cell lines, CellTiter-Glo viability, 72 h; at 44.8 µM (top of the series) unless noted; note: nearly all actives have a fitted effect of over 60% in size
How it was run: (§2)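 Viability readout: ATP luminescence (CellTiter-Glo) after 72 hr drug exposure at 37 degree celsius. Dose-response format was 8 points for NPC and 11 points for MIPE; data normalized to in-plate controls.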

[8] = tested on: SKOV3; assay: Primary qHTS to identify gynecologic anti-cancer compounds using libraries of approved drugs and bioactive compounds (AID 1345084); conditions: Gynecologic cancer cell panel viability, ATPlite luminescence, 48 h; series mostly up to 57.5 µM; note: nearly all actives have a fitted effect of over 55% in size; note: potency is the fitted concentration of half-maximal effect; for activity change, negative = cytotoxicity: % is set by controls: 0 for no effect and ±100 for the full control effect
How it was run: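 Luminescence from the ATPlite ATP-monitoring reagent indicates viable cell number; lower signal means cytotoxicity. Cells received compound 16 h after seeding and were exposed for 48 h across five concentrations.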

[9] = Primary qHTS for inhibitors of nuclear receptor binding SET domain protein 2 (NSD2) in an isogenic RCH-ACV NSD2 p.E1099K mutant (9B) (AID 1645876); note: nearly all actives have a fitted effect of over 70% in size; note: potency is the fitted concentration of half-maximal effect
[10] = Primary qHTS for inhibitors of nuclear receptor binding SET domain protein 2 (NSD2) in an RCH-ACV wild type WT cells (2C) (AID 1645877); note: nearly all actives have a fitted effect of over 70% in size; note: potency is the fitted concentration of half-maximal effect
[11] = biological target: Catechol O-methyltransferase (Homo sapiens) (UniProt P21964); assay: Confirmatory Screen for Target Class Profiling of Small Molecule Inhibitors of Methyltransferases (AID 1745852); conditions: MTase-Glo luminescence, SAH detection, recombinant enzyme; measured here: COMT max response; stronger effect = lower value; for activity change, negative = inhibition: % is set by controls: 0 for no effect and ±100 for the full control effect
Catechol O-methyltransferase (Homo sapiens), sequence (P21964 whole entry, looked up): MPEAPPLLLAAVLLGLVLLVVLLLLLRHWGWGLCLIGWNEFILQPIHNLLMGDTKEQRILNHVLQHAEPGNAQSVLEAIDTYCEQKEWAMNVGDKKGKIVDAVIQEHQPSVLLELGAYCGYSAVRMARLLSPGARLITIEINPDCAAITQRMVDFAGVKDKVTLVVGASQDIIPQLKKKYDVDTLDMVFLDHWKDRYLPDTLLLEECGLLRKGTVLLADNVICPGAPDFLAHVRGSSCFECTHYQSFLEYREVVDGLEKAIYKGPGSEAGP

[12] = biological target: Guanidinoacetate N-methyltransferase (Homo sapiens) (UniProt Q14353); assay: as above; conditions: activity change, negative = inhibition: at 57.3 µM (top of the series) unless noted
[13] = biological target: Nicotinamide N-methyltransferase (Homo sapiens) (UniProt P40261); assay: as above; conditions: MTase-Glo luminescence, SAH detection, recombinant enzyme; measured here: NNMT max response; stronger effect = lower value
Nicotinamide N-methyltransferase (Homo sapiens), sequence (P40261 whole entry, looked up): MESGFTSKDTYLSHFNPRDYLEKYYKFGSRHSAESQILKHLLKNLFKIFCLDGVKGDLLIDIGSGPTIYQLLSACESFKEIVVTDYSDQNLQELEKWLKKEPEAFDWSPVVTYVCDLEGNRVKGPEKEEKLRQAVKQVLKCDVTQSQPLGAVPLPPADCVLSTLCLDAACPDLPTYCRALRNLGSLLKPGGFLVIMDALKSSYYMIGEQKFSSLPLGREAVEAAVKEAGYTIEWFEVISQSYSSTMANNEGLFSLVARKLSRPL

[14] = biological target: Phenylethanolamine N-methyltransferase (Homo sapiens) (UniProt P11086); assay: as above; conditions: MTase-Glo luminescence, SAH detection, recombinant enzyme; measured here: PNMT max response; stronger effect = lower value
Phenylethanolamine N-methyltransferase (Homo sapiens), sequence (P11086 whole entry, looked up): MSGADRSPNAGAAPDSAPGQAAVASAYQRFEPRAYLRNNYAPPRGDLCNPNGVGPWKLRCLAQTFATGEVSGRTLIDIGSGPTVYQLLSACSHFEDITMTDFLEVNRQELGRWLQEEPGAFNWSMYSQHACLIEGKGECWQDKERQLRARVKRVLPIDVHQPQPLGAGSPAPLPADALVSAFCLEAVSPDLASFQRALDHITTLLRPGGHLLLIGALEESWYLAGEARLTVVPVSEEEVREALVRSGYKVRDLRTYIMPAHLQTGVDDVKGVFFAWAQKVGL

[15] = tested on: HEK293; assay: Cytotoxic Profiling of Annotated Libraries Using Quantitative High-Throughput Screening (AID 1296008); conditions: Five cell lines viability, CellTiter-Glo ATP luminescence, 48-72 h; max response: stronger effect = lower value; note: nearly all actives have a fitted effect of over 60% in size; note: potency is the fitted concentration of half-maximal effect
How it was run: as §1

[16] = tested on: KB-3-1; assay: as above; conditions: Five cell lines viability, CellTiter-Glo ATP luminescence, 48-72 h; max response: stronger effect = lower value
How it was run: as §1

[17] = tested on: Zika virus NS2B-NS3 protease (unlinked complex); assay: Primary screen GU Rhodamine qHTS for Zika virus inhibitors: Unlinked NS2B-NS3 protease assay (AID 1347159)
How it was run: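 Percent inhibition came from the 15-min rise in Rhodamine110 fluorescence (1.5 microM substrate, ~15% conversion), normalized to no-inhibitor and no-enzyme wells and Hill-fitted. Unlinked protease, 25 nM, pH 8.0 Tris buffer; compounds up to 114 microM, 15-min preincubation.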

[18] = tested on: CRL-7250; assay: qHTS assay to identify novel small-molecules to repurpose for Merkel cell carcinoma treatment (AID 1296009); conditions: MCC and control cell lines, CellTiter-Glo viability, 72 h; series mostly up to 92 µM; note: nearly all actives have a fitted effect of over 60% in size
How it was run: as §2

O=S(=O)(c1ccccc1F)N1CCOc2c(N3CCNCC3)cccc21
active: Potency [3] 9.52 µM
inactive: Potency [1] | Potency [2] | Potency [4] | Potency [5] | outcome [6] | outcome [7] | Potency [8]

O=C1Nc2ccc3ncsc3c2/C1=C/c1cnc[nH]1
-5.42%: activity change, negative = inhibition [12]
-10.3%: activity [11]
-8.72%: activity [13]
-10%: activity [14]
inactive: Potency [4] | Potency [5]
active: Potency [2] 1.69 µM | Potency [3] 3.38 µM | Potency [9] 0.649 µM | Potency [10] 0.578 µM | Potency [15] 5.17 µM | Potency [6] 4.11 µM | Potency [16] 2.31 µM

O=C1CN=C(c2cccc(Br)c2)c2oc3ccccc3c2N1
active: Potency [3] 10.7 µM | Potency [9] 9.16 µM | Potency [10] 6.49 µM
inactive: Potency [17] | Potency [2] | Potency [4] | Potency [5] | Potency [18]

COc1ccc(CCNCc2ccc(OC)c3ccccc23)cc1
inactive: Potency [17] | Potency [4] | Potency [5] | max response [16] -13.8% | Potency [8]
active: Potency [9] 14.5 µM | Potency [10] 16.3 µM

C/C=C(\C)C(O)C(C)/C=C(C)/C=C/C/C(C)=C/Cc1nc(OC)c(OC)c(O[C@@H]2O[C@@H](C)[C@H](O)[C@@H](O)[C@H]2O)c1C (stereo partly specified)
active: Potency [9] 3.55 µM | Potency [10] 3.99 µM | Potency [8] 3.16 µM
inactive: Potency [17] | Potency [4] | outcome [6] | outcome [7] inactive [at 17.4 µM]

O=C(C[C@@H]1NCCC[C@H]1O)Cn1cnc2ccccc2c1=O
active: Potency [9] 0.129 µM | Potency [10] 0.145 µM | Potency [6] 1.3 µM
inactive: Potency [17] | Potency [4] | Potency [5]

Cc1ccc(Cn2nc(C(=O)N[C@@H]3C(C)(C)[C@@H]4CC[C@@]3(C)C4)cc2-c2ccc(Cl)c(C)c2)cc1
active: Potency [3] 2.68 µM
inactive: Potency [17] | Potency [2] | Potency [9] | Potency [10] | Potency [4] | Potency [5] | max response [16] 0.44% | Potency [8]

CCOC(=O)c1ccc(-c2ccc(OC(=O)N(C)Cc3cccc(-c4ccncc4)c3)cc2)cc1
inactive: Potency [9] | Potency [10] | Potency [4] | Potency [5] | max response [6] -8.03% | max response [16] 1.19% | Potency [8]
active: Potency [2] 6.74 µM | Potency [3] 0.952 µM | Potency [15] 9.2 µM

C[C@@H]1O[C@@H](O[C@H]2CC[C@@]3(C)C(CC[C@@H]4C3CC[C@]3(C)[C@@H](C5=CC(=O)OC5)CC[C@]43O)C2)[C@H](O[C@@H]2O[C@H](CO)[C@@H](O)[C@H](O)[C@H]2O)[C@H](O)[C@H]1O (stereo partly specified)
active: Potency [9] 0.171 µM | Potency [10] 0.483 µM | Potency [15] 0.485 µM | Potency [6] 2.17 µM | Potency [16] 0.862 µM | Potency [8] 2.24 µM
inactive: Potency [17] | Potency [4]

CC[C@@H]1/C=C/C=C/C[C@H](C)C(O)[C@](C)(O)C(=O)[C@H](C)C(O)[C@H](C)C(=O)[C@H](C)[C@@H](O)[C@H](C)/C=C/C(=O)O[C@H]2[C@@H](C)[C@@H](CC1)O[C@]1(O[C@H](C[C@H](C)O)[C@H](C)CC1=O)[C@@H]2C (stereo partly specified)
inactive: activity change, negative = thiol reactive [4] -8.56% [at 11.5 µM] | redox activity (% of DA3003) [5] 13.1% [at 11.5 µM] | max response [6] -17.7%
active: Potency [9] 0.123 µM | Potency [10] 0.138 µM | Potency [15] 0.0174 µM | Potency [16] 0.0491 µM

CC(=O)NCCCOc1ccc(C(=O)N2CCC(N3C(=O)CCc4ccccc43)CC2)cc1
inactive: Potency [17] | Potency [2] | Potency [3] | Potency [4] | Potency [5] | max response [16] 5.83% | Potency [8]

C/C=C(\C)C(=O)OC1C2C3(C)CCC(OC4CC(OC)C(OC5OC(C)C(O)C(OC)C5O)C(C)O4)CC3CCC23OC32CCC(C(C)=O)C2(C)C1OC(=O)/C(C)=C/C (stereo unspecified)
inactive: activity change, negative = viability loss [9] -17.6% [at 9.23 µM] | activity change, negative = cell killing [10] -23.1% [at 9.23 µM] | activity change, negative = thiol reactive [4] 84.6% [at 11.5 µM] | redox activity (% of DA3003) [5] 18.3% [at 11.5 µM] | outcome [6] | outcome [7] inactive [at 9.27 µM] | activity change, negative = cytotoxicity [8] -30.2% [at 11.6 µM]

C=C1CC[C@H]2[C@@H](/C=C(\C)C(=O)[C@@]3(OC(C)=O)C[C@H](C)[C@H](OC(=O)c4ccccc4)[C@@H]3[C@H]1OC(C)=O)C2(C)C
inactive: Potency [17] | Potency [4] | max response [6] -1.11% | Potency [8]

CC[C@H](C)[C@@H]([C@@H](CC(=O)N1CCC[C@H]1[C@H](OC)[C@@H](C)C(=O)N[C@@H](Cc1ccccc1)c1nccs1)OC)N(C)C(=O)[C@@H](NC(=O)C(C)(C)N)C(C)C (H-[Aib]V[Dil][Dolaproine]-Doe)
active: Potency [16] 0.001 µM
inactive: Potency [9] | Potency [10] | max response [15] -94.9% | outcome [6] | outcome [7] | Potency [8]

CN1CN(c2ccccc2)C2(CCN(CCCC(=O)c3ccc(F)cc3)CC2)C1=O
inactive: Potency [17] | Potency [4] | max response [6] 2.53% | max response [16] -4.39% | Potency [8]
active: Potency [9] 23 µM | Potency [10] 25.8 µM | Potency [15] 14.6 µM
